A number with no mark means an inactive call. For part of these data: Potency and affinity values are given separately. Active and inactive are the calls of the source. Unless noted, the rule behind the calls is not given here.

Experiment [1] in a line: antimalarial activity against Dd2 strain (AID 2302;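 active = growth inhibition above 50% at the single 2 µM test dose, taken to imply half-maximal potency below 2 µM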;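 note: 0% = DMSO untreated growth and 100% = chloroquine plus artemisinin killed control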). As to conditions: P. falciparum Dd2 in RBCs, LDH growth readout, 72 h; at 2 µM; active compounds read high.
A short description of experiment [2]: human hepatoma cell viability loss – ATP luminescence, cytotoxicity control for P. falciparum antimalarial project, primary screen (AID 2303;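 active = inhibition above 50%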;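 note: 0% = DMSO wells and 100% = digitonin-killed cells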). The following applies: HepG2 viability, 24-48 h, at 10 µM, active compounds read high.
In experiment [3] the target is L-lactate dehydrogenase (Plasmodium falciparum (isolate CDC / Honduras)) (UniProt Q27743). The experiment can be described thus: PfLDH activity inhibition – cell lysate, 3D7 strain, counter-screen for P. falciparum growth inhibition project (AID 2304).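 Note: 0% = vehicle and 100% = reference inhibitor.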 As to conditions: P. falciparum 3D7 crude extract, LDH APAD/NBT absorbance; at 2 µM; active compounds read high. For orientation: A counterscreen serves to expose hits that act by an unwanted route or on another target.

A short description of experiment [4]: inhibition of 3D7 malaria parasite growth – strain 3D7 (AID 2306).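 Note: 0% = DMSO wells and 100% = chloroquine plus artemisinin control wells.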 As to conditions: P. falciparum 3D7 erythrocytic growth, LDH absorbance, 72 h; at 2 µM; active compounds read high.
Experiment [5] deals with Calcium-dependent protein kinase 1 (Plasmodium falciparum (isolate 3D7)) (UniProt P62344). The experiment can be described thus: PfCDPK1 kinase inhibitors, biochemical, TCAMS library (AID 1159585; cut-off not given, nearly all actives have IC50 up to about 0.98 µM;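 note: inhibitors leave more ATP so luminescence rises with inhibition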). The following applies: recombinant PfCDPK1, Kinase-Glo ATP depletion luminescence.
Experiment [6] concerns the target Plasmodium falciparum protein kinase 6 (PK6, PF3D7_1337100) (UniProt Q8IDW1). The experiment can be described thus: PfPK6 kinase inhibitors, biochemical, TCAMS library (AID 1159586). The following applies: recombinant PfPK6, Kinase-Glo ATP depletion luminescence.
Experiment [7] concerns the target Protein kinase 7 (PK7), Plasmodium falciparum 3D7 (PF3D7_0213400) (UniProt Q7YTF7). The experiment can be described thus: inhibition of Plasmodium PK7 catalytic activity – biochemical, TCAMS antimalarial set, Kinase-Glo luminescence (AID 1159587). The following applies: recombinant PfPK7, Kinase-Glo ATP depletion luminescence. On the technique in general: Kinase-Glo reads ATP consumption through a luciferase reaction.

Experiment [8] has as its target Calcium-dependent protein kinase 4 (Plasmodium falciparum (isolate 3D7)) (UniProt Q8IBS5). The experiment can be described thus: PfCDPK4 kinase inhibitors, biochemical, TCAMS library (AID 1159588; cut-off not given, nearly all actives have IC50 up to about 0.91 µM). As to conditions: recombinant PfCDPK4, Kinase-Glo ATP depletion luminescence.

Chain of Calcium-dependent protein kinase 1 (Plasmodium falciparum (isolate 3D7)) (P62344 whole entry, looked up): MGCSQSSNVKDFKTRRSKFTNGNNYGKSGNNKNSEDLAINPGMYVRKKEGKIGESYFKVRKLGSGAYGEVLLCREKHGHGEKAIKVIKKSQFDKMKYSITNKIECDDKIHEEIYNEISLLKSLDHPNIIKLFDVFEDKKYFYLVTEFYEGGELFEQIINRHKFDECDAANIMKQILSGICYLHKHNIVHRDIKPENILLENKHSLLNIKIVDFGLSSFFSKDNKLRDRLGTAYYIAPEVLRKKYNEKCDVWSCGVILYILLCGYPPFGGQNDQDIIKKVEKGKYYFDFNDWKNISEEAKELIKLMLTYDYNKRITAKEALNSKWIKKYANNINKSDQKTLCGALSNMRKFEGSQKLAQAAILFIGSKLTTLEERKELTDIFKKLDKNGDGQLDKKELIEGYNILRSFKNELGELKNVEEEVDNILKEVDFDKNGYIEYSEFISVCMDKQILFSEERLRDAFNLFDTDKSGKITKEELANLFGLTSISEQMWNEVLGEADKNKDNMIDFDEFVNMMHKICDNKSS
Chain of L-lactate dehydrogenase (Plasmodium falciparum (isolate CDC / Honduras)) (Q27743 whole entry, looked up): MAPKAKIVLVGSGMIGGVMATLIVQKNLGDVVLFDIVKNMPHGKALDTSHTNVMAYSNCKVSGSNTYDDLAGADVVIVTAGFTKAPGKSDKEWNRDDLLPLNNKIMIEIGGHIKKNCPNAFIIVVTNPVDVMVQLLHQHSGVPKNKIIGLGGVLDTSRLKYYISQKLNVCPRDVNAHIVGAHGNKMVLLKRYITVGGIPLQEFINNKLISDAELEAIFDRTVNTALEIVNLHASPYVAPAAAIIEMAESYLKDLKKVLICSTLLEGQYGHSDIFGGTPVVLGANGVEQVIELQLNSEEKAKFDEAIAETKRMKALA
Chain of Calcium-dependent protein kinase 4 (Plasmodium falciparum (isolate 3D7)) (Q8IBS5 whole entry, looked up): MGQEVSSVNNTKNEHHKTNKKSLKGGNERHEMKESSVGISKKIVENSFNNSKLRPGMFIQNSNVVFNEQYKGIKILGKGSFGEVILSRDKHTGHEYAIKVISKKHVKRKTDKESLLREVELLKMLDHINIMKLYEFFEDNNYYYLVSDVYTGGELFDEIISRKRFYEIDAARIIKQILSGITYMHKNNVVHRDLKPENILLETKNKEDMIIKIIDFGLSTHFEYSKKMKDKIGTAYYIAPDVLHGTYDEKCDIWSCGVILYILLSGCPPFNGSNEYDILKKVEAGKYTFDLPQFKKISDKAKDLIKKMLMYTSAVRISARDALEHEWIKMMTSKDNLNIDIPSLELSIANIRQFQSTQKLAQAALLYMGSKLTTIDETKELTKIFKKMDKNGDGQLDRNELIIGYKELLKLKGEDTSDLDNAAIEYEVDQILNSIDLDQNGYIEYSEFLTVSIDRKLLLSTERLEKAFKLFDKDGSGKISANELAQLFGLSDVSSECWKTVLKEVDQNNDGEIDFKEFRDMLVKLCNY
Chain of Plasmodium falciparum protein kinase 6 (PK6, PF3D7_1337100) (Q8IDW1 1-305): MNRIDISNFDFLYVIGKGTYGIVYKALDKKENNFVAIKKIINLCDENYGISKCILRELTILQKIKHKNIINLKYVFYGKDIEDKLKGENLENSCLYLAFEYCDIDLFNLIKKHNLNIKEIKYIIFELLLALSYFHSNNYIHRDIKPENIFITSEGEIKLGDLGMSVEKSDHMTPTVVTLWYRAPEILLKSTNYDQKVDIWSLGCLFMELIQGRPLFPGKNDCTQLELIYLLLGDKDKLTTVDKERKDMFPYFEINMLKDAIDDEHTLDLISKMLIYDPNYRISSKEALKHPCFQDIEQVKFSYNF
Chain of Protein kinase 7 (PK7), Plasmodium falciparum 3D7 (PF3D7_0213400) (Q7YTF7 1-343): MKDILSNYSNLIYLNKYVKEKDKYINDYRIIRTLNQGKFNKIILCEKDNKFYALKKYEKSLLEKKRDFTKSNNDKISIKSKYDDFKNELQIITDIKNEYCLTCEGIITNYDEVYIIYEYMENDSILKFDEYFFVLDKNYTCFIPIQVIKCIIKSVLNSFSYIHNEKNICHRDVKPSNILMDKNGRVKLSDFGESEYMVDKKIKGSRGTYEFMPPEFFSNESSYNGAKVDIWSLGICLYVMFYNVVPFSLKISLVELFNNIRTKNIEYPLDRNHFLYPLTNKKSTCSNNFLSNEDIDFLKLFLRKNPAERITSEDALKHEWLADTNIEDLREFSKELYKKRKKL

Consider `O=C(NC(Cc1ccccc1)C(=O)O)c1cc(=O)c2ccccc2o1` (centres undefined), for which the figures for the growth inhibition in experiment [1] and in experiment [4] were 10% and 99% (active), respectively. In addition, the inhibition in experiment [2] is 53% (active); in experiment [3], -6%. Also, the outcome in experiment [5], in experiment [6], in experiment [7] and in experiment [8] was inactive.

`COc1ccc2nccc([C@@H](O)CN3CCC(NCc4cc5cccnc5[nH]4)CC3)c2n1`: the values for the growth inhibition in experiment [1] and in experiment [4] were 0% and 90% (active), respectively. Also, the inhibition in experiment [2] was 7%; in experiment [3], -2%. In addition, the result in experiment [5], in experiment [6], in experiment [7] and in experiment [8] was inactive.

With `Cc1ccc(C2(C)CN(CCCOc3cccc(-c4ccc(C(=O)NC(C)C)cc4)c3)CCO2)cc1` (centres undefined), the growth inhibition in experiment [1] was 89% (active); in experiment [4], 93% (active). Besides, the inhibition in experiment [2] was 15%; in experiment [3], 0%. The result in experiment [5], in experiment [6], in experiment [7] and in experiment [8] was inactive.

By inhibition is commonly meant the relative decrease from the control value, in per cent.

Values taken from PubChem BioAssay.
